Values without a mark were called inactive. Results filed as inconclusive are left out. Active and inactive are the calls of the source. Unless noted, the call rests on the fitted dose curve; in most records, active means well fitted curve in the direction sought with a large enough effect in the repeat runs; inconclusive means weak or mixed curves; inactive means no such curve, though single readings can be large; an effect the other way counts as inactive or inconclusive.

A short description of assay [1]: qHTS assay to identify small molecule agonists of the progesterone receptor (PR) signaling pathway - cell viability counter screen (AID 1346799; calls by dose curve; further: nearly all actives have a fitted effect of over 45% in size; further: potency means the concentration at half of the fitted maximal effect). In a few lines: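 Counter screen for cytotoxicity: compound-treated PR-UAS-bla HEK293T cells (16 hr, 37C, 5% CO2) were assayed with CellTiter-Glo, luminescence measured after 30 min at room temperature.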
On the technique in general: qHTS replaces the single test concentration by a dilution series.

Assay [2] can be described thus: qHTS assay to identify small molecule antagonists of the TGF-beta/Smad signaling pathway - cell viability counter screen (AID 1346824). Further: nearly all actives have a fitted effect of over 50% in size. Further: potency means the concentration at half of the fitted maximal effect. In a few lines:
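Cytotoxicity counter-screen run in the same wells as the beta-lactamase Smad reporter read: CellTiter-Glo luminescence after 30 min at room temperature. HEK 293T SBE-bla cells had 5 hr compound exposure at 37 C with TGF-beta1 (0.25 ng/mL stock).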

Assay [3] in a line: qHTS assay to identify small molecule agonists of the TGF-beta/Smad signaling pathway - cell viability counter screen (AID 1346829). Further: nearly all actives have a fitted effect of over 45% in size. Further: potency means the concentration at half of the fitted maximal effect. On activity change, negative = cytotoxicity: top concentration of the series differs between compounds. The method in brief: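 Tox21 qHTS format: SBE-bla HEK 293T cells treated with DMSO-dissolved compounds for 5 hr; CellTiter-Glo luminescence after 30 min at room temperature.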
Assay [4] addresses Thyrotropin-releasing hormone receptor (Homo sapiens) (UniProt P34981). In words: qHTS assay to identify small molecule antagonists of the thyrotropin-releasing hormone receptor (TRHR) signaling pathway (AID 1346877; active means well fitted inhibition curve with a large enough effect in the repeat runs, not every such curve was filed as active; further: series mostly up to about 51 µM). The method in brief:
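Cells (TRHR-HEK293) are plated and kept 18 h at 37 °C/5% CO2. A calcium-sensitive dye is added for 2 h, compound follows for 5 min at room temperature, and TRH is then given at 1 nM final.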

For assay [5] the target is unchanged. In words: qHTS assay to identify small molecule agonists of the thyrotropin-releasing hormone receptor (TRHR) signaling pathway (AID 1346891; calls by dose curve; further: potency means the concentration at half of the fitted maximal effect;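 on activation: HEK293 cells expressing TRHR with calcium dye readout; series mostly up to about 58 µM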). In a few lines: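 Agonist-mode calcium mobilisation screen: TRHR-transfected HEK293 cells cultured overnight (18 h), dye-loaded for 2 h at 37 °C, exposed to compounds, and monitored by fluorescence for 3 min.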
Assay [6] in a line: Human pregnane X receptor (PXR) small molecule agonists, qHTS cell viability counter screen (AID 1346977). Further: nearly all actives have a fitted effect of over 50% in size. Further: potency means the concentration at half of the fitted maximal effect. The method in brief:
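Measures live-cell protease fluorescence (CellTiter-Fluor) in PXR-Luc HepG2 cells treated 24hr with compounds at 37C. Cells had 5hr to attach before pin transfer of DMSO solutions.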

Assay [7] is described as follows: Caspase-3/7 induction in HepG2 cells by small molecules, qHTS assay (AID 1346978). Further: nearly all actives have a fitted effect of over 15% in size. Further: potency means the concentration at half of the fitted maximal effect. The method in brief: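 Caspase-3/7 induction was measured by Caspase-Glo 3/7 luminescence (30 min, room temperature) after a 17 hr compound exposure of wild-type HepG2 cells seeded at 2,000 per well and pre-incubated 5 hr.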
Assay [8] can be described thus: qHTS assay to identify small molecule agonists of the TGF-beta/Smad signaling pathway (AID 1346859; active means well fitted activation curve with a large enough effect in the signal ratio in the repeat runs, not every such curve was filed as active; the % refers to the signal ratio; further: series mostly up to about 77 µM). The method in brief:
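Smad-responsive beta-lactamase reporter cells (HEK 293T) received compounds from DMSO stocks after overnight attachment, were incubated 5 hr, then treated 2 hr with FRET substrate before dual-emission fluorescence measurement (405 nm excitation).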

Assay [9] can be described thus: qHTS assay to identify small molecule antagonists of the progesterone receptor (PR) signaling pathway - cell viability counter screen (AID 1346798). Further: nearly all actives have a fitted effect of over 50% in size. Further: potency means the concentration at half of the fitted maximal effect. On activity change, negative = cytotoxicity: series mostly up to about 92 µM. The method in brief: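 Same-well multiplex: after 16 hr at 37C with compound and R5020 stimulation, HEK293T cells carrying a UAS-bla reporter received LiveBLAzer substrate (2 hr RT), then CellTiter-Glo (30 min RT) for luminescent viability.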
On the % scale 0 is the no-effect control and ±100 the full control effect.

Thyrotropin-releasing hormone receptor (Homo sapiens), sequence (P34981 whole entry, looked up): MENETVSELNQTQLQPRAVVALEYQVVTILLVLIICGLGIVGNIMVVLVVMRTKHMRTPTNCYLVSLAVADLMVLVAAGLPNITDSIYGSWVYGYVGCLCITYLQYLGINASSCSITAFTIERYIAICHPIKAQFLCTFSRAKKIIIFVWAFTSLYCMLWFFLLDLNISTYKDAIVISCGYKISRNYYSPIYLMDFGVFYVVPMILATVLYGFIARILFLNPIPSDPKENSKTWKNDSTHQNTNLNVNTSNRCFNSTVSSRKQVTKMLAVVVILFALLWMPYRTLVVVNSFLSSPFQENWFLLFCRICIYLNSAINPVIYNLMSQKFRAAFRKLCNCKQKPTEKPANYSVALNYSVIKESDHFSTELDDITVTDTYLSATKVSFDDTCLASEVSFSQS

Turning to `CCCCCCCCNC(C)C(O)c1ccc(SC(C)C)cc1` (stereo not given), the Potency in [1] was 29.8 µM (active); in assay [2], 21.3 µM (active); in [3], 23.9 µM (active); in assay [6], 13.3 µM (active); in assay [7], 21.1 µM (active). In addition, the Potency result in assay [4] and in assay [5] was “inactive” each time.

Consider `O=c1[nH]sc2cc(Cl)ccc12`, for which the Potency result in assay [1], in assay [2], in assay [3], in assay [4], in [5] and in assay [7] was “inactive” throughout.

For the compound `CN(C/C=C/C#CC(C)(C)C)Cc1cccc2ccccc12`, in [1], the Potency was 13.3 µM (active). In addition, the Potency entry in assay [2], in assay [3], in assay [8], in assay [4], in assay [5] and in assay [6] was “inactive” throughout. For the same compound, in assay [7], the Potency entry was “inactive”.

For `Cc1cccc(CN2CCN(C(c3ccccc3)c3ccc(Cl)cc3)CC2)c1` (stereo not given), the Potency entry in assay [9], in [3], in assay [8], in [4], in assay [5] and in [6] was “inactive” throughout. Also, the Potency entry in [7] was “inactive”.

Consider `CCCCN1C(=O)[C@@H]([C@H](O)C2CCCCC2)NC(=O)C12CCN(Cc1ccc(Oc3ccc(C(=O)O)cc3)cc1)CC2`, for which the Potency entry in assay [9], in assay [2], in assay [3], in assay [4] and in assay [5] was “inactive” each time.

`Nc1ccc2c3c(cccc13)-c1ccccc1-2`: the Potency result in assay [1], in assay [2], in [3] and in assay [4] was “inactive” throughout. The Potency in assay [5] was 31.2 µM (active).

For the compound `CCCCN(CCCC)c1ccc(C(=O)c2ccccc2C(=O)O)c(O)c1`, the Potency in assay [1] was 24.6 µM (active). Moreover, the Potency result in [2], in [3] and in [5] was “inactive” throughout.

Take `CC(C)(C)C(=O)OCOC(=O)C1N2C(=O)CC2S(=O)(=O)C1(C)C` (stereo not given): the Potency entry in assay [1], in [2], in assay [3], in assay [4], in [5] and in [6] was “inactive” each time. Moreover, the Potency entry in [7] is “inactive”.

With `CCOc1ccc2nc3cc(N)ccc3c(N)c2c1`, the Potency entry in [1], in [2], in assay [3], in [4], in assay [5] and in [7] was “inactive” each time.

As to `Fc1ccc([C@@H]2CCNC[C@H]2COc2ccc3c(c2)OCO3)cc1`, the Potency result in assay [9], in [2], in assay [3], in assay [4], in assay [5] and in assay [7] was “inactive” in each case. For the same compound, the Potency in assay [6] is 29.8 µM (active).

`CCCCC(CC)COC(=O)c1ccccc1C(=O)O` (stereo not given): the Potency entry in assay [9], in [3], in assay [5], in assay [6] and in assay [7] was “inactive” each time.

As to `Cc1ccc(-n2nc(C(C)(C)C)cc2NC(=O)Nc2ccc(OCCN3CCOCC3)c3ccccc23)cc1`, the Potency entry in assay [9], in assay [2], in assay [3], in assay [4], in assay [5] and in assay [7] was “inactive” in each case.

Turning to `O=[N+]([O-])c1cc(Cl)c(Cl)c(Cl)c1Cl`, the Potency result in assay [1], in assay [2], in assay [3], in [4], in assay [5] and in [6] was “inactive” in each case. Also, the Potency entry in [7] was “inactive”.

Take `CC(C)(C)CC(C)(C)c1ccc(O)c(Cc2ccc(Cl)cc2Cl)c1`: the Potency in [1] was 33.5 µM (active); in [2], 21.3 µM (active); in assay [3], 19 µM (active); in assay [6], 18.8 µM (active); in [7], 26.6 µM (active). Also, the Potency result in [4] and in assay [5] was “inactive” throughout.

For `N=C1N=C(N)c2ccccc21`, the Potency entry in [1], in assay [2], in [3], in [8], in [4] and in assay [5] was “inactive” each time. The values for the Potency in assay [6] and in assay [7] were 27.3 µM (active) and 54.5 µM (active), respectively.

Consider `c1cc(C(c2ccc(OCC3CO3)cc2)c2ccc(OCC3CO3)cc2)ccc1OCC1CO1` (stereo not given), for which the Potency result in assay [9] and in assay [7] was “inactive” throughout.

As for `CN(C)c1ccc(C2(c3ccc(N(C)C)cc3)OC(=O)c3cc(N(C)C)ccc32)cc1`, the Potency result in assay [1], in assay [2], in assay [3], in assay [8], in assay [4] and in assay [5] was “inactive” in each case. In addition, the Potency result in assay [6] and in assay [7] was “inactive” each time.

Regarding `CC(C)(C)CC(C)(C)c1ccc(OCCOCC[N+](C)(C)Cc2ccccc2)cc1`, the Potency in assay [1] was 48.5 µM (active); in [2] it was 48.9 µM (active); in assay [3], 43.6 µM (active). Moreover, the Potency result in assay [8] and in [7] was “inactive” throughout.

As for `CC(=O)S[C@@H]1CC2=CC(=O)CC[C@]2(C)[C@H]2CC[C@@]3(C)[C@@H](CC[C@@]34CCC(=O)O4)[C@H]12`, the Potency in assay [9] was 24.3 µM (active). For the same compound, the Potency result in [2], in assay [3], in assay [4], in [5], in assay [6] and in [7] was “inactive” in each case.

As for `CCN(CC)CCCC(C)Nc1c2ccc(Cl)cc2nc2ccc(OC)cc12` (stereo not given), the Potency in assay [9] was 13.3 µM (active); in [7], 29.8 µM (active). For the same compound, the Potency result in assay [3], in assay [4] and in assay [5] was “inactive” in each case.

For `NNc1nc(-c2ccc([N+](=O)[O-])cc2)cs1`, the Potency entry in assay [9], in assay [8], in assay [4], in assay [5] and in assay [7] was “inactive” throughout. Further, in [6], the Potency is 27.3 µM (active).

Take `CCN(CC)CCNC(=O)c1c(C)[nH]c(/C=C2\C(=O)Nc3ccc(F)cc32)c1C`: the results for the Potency in [9], in assay [6] and in assay [7] were 11.9 µM (active), 11.9 µM (active) and 26.6 µM (active), respectively. Also, the Potency result in assay [2], in [3], in [4] and in assay [5] was “inactive” throughout.

Turning to `[O-][n+]1ccccc1SSc1cccc[n+]1[O-]`, the Potency in assay [1] is 0.116 µM (active); in assay [6], 0.184 µM (active); in assay [7], 0.291 µM (active). Further, the viability change, negative = cytotoxic in assay [2] is -6.42% [at 15.8 µM]. The activity change, negative = cytotoxicity in assay [3] was -3.22% [at 15.8 µM]. Further, the activation in assay [8] was -0.0146% [at 15.8 µM]; in [5], 5.02% [at 11.8 µM]. Moreover, the activity, negative = inhibition in assay [4] was -2.61% [at 10.5 µM].

As for `O=C(OCC1CO1)C1CCCCC1C(=O)OCC1CO1` (stereo not given), the Potency entry in assay [9], in assay [2], in [3] and in [7] was “inactive” each time.

`N#CC1(c2ccc(F)cc2)CCC(=O)CC1`: the Potency entry in [1], in assay [2], in [3], in assay [8], in assay [4] and in [5] was “inactive” in each case. In addition, the Potency result in assay [6] and in assay [7] was “inactive” in each case.

Take `CCc1cc(Cc2cc(CC)cc(C(C)(C)C)c2O)c(O)c(C(C)(C)C)c1`: the Potency in [1] is 30.6 µM (active); in assay [2], 49 µM (active); in [3], 54.9 µM (active); in assay [6], 30.6 µM (active); in [7] it was 68.6 µM (active).
